Unmarked numbers belong to inactive results. Inconclusive results are not listed. Where a call stands in place of a potency, no number is given. Active and inactive are the calls of the source. The call rests on the fitted dose curve; in most records, active means well fitted curve in the direction sought with a large enough effect; inconclusive means small, poorly fitted or top-dose-only effect, or another doubt; inactive means no such curve, though single readings can be large; an effect the other way counts as inactive or inconclusive.
Assays:
[1] = target: Cytochrome P450 3A4 (Homo sapiens) (UniProt P08684); assay: qHTS Assay for Activators of Cytochrome P450 3A4 (AID 885); further: nearly all actives have a fitted effect of over 65% in size
Cytochrome P450 3A4 (Homo sapiens), sequence (P08684 whole entry, looked up): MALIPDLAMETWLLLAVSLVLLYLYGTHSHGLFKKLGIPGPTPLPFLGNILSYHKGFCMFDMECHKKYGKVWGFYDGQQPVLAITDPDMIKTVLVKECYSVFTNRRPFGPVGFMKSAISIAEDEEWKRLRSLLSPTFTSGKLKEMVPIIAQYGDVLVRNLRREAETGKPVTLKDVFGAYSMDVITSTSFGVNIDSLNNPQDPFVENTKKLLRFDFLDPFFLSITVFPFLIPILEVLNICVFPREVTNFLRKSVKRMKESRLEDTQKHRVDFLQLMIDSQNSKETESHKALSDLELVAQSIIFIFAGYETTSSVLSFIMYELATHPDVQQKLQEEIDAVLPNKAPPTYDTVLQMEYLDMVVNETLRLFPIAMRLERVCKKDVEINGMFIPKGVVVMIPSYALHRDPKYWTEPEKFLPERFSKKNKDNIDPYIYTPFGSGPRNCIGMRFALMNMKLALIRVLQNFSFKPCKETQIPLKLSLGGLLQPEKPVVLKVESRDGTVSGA
Method in brief: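 Luminescent readout of luciferin formed from 25 uM Luciferin-PPXE (KM level) by 20 nM CYP3A4 in 200 mM KPO4, with 60 min NADPH-driven reaction at room temperature after 10 min compound exposure. Ketoconazole (57 uM) defined 100% inhibition.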

[2] = Confirmation and Secondary Assay for Modulators of Hemoglobin Beta Chain Splicing at IVS2 654 locus (AID 910);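 further: per-well total GFP intensity by laser scanning cytometry after 2-day treatment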
Method in brief: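 HeLa cells stably carrying EGFP interrupted by mutant beta-globin IVS2-654 intron (CMV-driven) were treated with compound for 2 days at 37C; corrected splicing was scored as total peak GFP intensity per well (488 nm excitation, 500-520 nm emission).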

[3] = Confirmation and Secondary Assay for Modulators of Hemoglobin Beta Chain Splicing at IVS2 705 locus (AID 930);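 further: HeLa cells stably expressing the EGFP-705 splicing reporter; series mostly up to about 46 µM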
Method in brief: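 HeLa cells stably carrying EGFP interrupted by mutant beta-globin IVS2-705 intron (CMV-driven) were seeded at 500 cells/well, treated next day with compound for 2 days at 37C; corrected splicing restores EGFP, read as total peak GFP intensity per well.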

[4] = target: Cytochrome P450 3A4 (Homo sapiens) (UniProt P08684); assay: qHTS Assay for Inhibitors and Substrates of Cytochrome P450 3A4 (AID 884); further: series mostly up to about 57 µM; nearly all actives have a fitted effect of over 50% in size
Method in brief: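 Luminescent readout of luciferin produced by CYP3A4 (20 nM) dealkylation of Luciferin-PPXE, 25 uM (its KM). NADPH-driven reaction ran 60 min at RT after 10 min compound preincubation; data scaled to 57 uM ketoconazole as 100% inhibition.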

[5] = target: Cytochrome P450 2C9 (Homo sapiens) (UniProt P11712); assay: qHTS Assay for Inhibitors and Substrates of Cytochrome P450 2C9 (AID 883); further: nearly all actives have a fitted effect of over 60% in size
Cytochrome P450 2C9 (Homo sapiens), sequence (P11712 whole entry, looked up): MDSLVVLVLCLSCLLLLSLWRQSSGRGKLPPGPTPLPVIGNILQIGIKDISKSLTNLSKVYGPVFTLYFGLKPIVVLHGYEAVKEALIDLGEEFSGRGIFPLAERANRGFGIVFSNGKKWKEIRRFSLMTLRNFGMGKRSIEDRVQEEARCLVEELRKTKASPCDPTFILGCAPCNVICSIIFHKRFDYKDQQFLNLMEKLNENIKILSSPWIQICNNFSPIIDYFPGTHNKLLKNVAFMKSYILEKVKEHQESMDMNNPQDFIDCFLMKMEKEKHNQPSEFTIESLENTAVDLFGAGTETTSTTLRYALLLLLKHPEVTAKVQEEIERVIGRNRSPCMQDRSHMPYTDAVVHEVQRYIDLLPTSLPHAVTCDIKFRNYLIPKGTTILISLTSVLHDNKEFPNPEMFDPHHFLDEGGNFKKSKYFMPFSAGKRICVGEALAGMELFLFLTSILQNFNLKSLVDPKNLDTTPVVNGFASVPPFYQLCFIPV
Method in brief: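 CYP2C9 deoxyluciferin hydroxylation, 37C, 60 min with NADPH regeneration; 10nM enzyme, 100uM Luciferin-H (KM). Glo detection reagent stopped reaction; luminescence normalized to sulphaphenazole (57uM) full inhibition.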

[6] = target: Cytochrome P450 2D6 (Homo sapiens) (UniProt P10635); assay: qHTS Assay for Inhibitors and Substrates of Cytochrome P450 2D6 (AID 891);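 further: luciferin methyl ether substrate demethylated by CYP2D6 with NADPH regeneration; nearly all actives have a fitted effect of over 60% in size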
Cytochrome P450 2D6 (Homo sapiens), sequence (P10635 whole entry, looked up): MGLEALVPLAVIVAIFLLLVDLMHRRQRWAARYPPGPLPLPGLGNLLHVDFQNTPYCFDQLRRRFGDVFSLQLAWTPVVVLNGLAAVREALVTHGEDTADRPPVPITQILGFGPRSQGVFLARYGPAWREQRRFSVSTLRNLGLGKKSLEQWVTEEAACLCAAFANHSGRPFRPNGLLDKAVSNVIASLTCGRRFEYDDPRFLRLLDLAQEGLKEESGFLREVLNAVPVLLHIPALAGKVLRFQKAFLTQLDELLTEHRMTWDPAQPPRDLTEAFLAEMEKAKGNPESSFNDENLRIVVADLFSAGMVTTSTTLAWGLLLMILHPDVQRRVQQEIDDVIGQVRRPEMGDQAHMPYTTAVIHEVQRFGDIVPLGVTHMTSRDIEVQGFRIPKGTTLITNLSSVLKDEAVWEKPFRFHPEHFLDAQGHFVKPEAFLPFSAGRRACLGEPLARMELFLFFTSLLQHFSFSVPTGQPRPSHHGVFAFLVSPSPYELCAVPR
Method in brief: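 Luminescent read-out of luciferin formed by 5 nM human CYP2D6 demethylating 30 uM Luciferin-ME EGE (Km level) over 60 min at room temperature after NADPH regeneration addition. Data normalized to full inhibition by 1.43 uM quinidine.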

SMILES: O=c1cc(-c2ccccc2)oc2c(O)c(O)ccc12
- Potency [1]: inactive
- outcome [2]: inactive
- outcome [3]: inactive

SMILES: Clc1ccccc1-c1nc(-c2ccncc2)no1
- activity change, positive = activation [1]: -40.1% [at 11.4 µM]

SMILES: COc1cc(NC(C)CCCN)c2ncccc2c1 (configuration not stated)
- outcome [2]: inactive
- outcome [3]: inactive

SMILES: Cc1c(Nc2ncccc2C(=O)O)cccc1C(F)(F)F
- Potency [4]: inactive
- outcome [2]: inactive
- outcome [3]: inactive

SMILES: O=C(/C=C/c1ccc(O)cc1)c1ccc(O)cc1O
- outcome [2]: inactive
- outcome [3]: inactive

SMILES: Nc1nc(Cl)nc2c1ncn2[C@@H]1O[C@H](CO)[C@@H](O)[C@H]1O
- Potency [4]: inactive
- outcome [2]: inactive
- outcome [3]: inactive

SMILES: N=c1ccn2c(n1)O[C@H]1[C@H](O)[C@@H](CO)O[C@H]12
- Potency [5]: inactive
- Potency [6]: inactive

SMILES: C=C[C@@H]1CN2CC[C@@H]1C[C@H]2[C@H](O)c1ccnc2ccc(OC)cc12
- Potency [5]: inactive
